# Results: PubChem BioAssay (NCI)
# This is part of a sample that, as a whole, favours compounds with a hit. Of some 79,000 tested, about 15% had one in any assay. Values without a mark were called inactive. Calls of active or inactive are those of the source. Cut-off read from the data, not from the text of the source: active = growth inhibition above about 70%; inactive = the rest.
# Assay: NCI Yeast Anticancer Drug Screen. Data for the rad50 strain (AID 155);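 note: 0% = growth of vehicle-only cultures of the same strain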
# Conditions: S. cerevisiae rad50 strain growth inhibition; at 50.0 µM; hits give high values
# Method in brief: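 Relative growth inhibition (compound vs vehicle) was measured in yeast with a defined repair-gene alteration.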
row,SMILES,growth inhibition
1,CCN(CC)CCN(CC)CC(=O)Nc1ccccc1Cl,-14.9%
2,COc1[nH]c2ccccc2c1C=O,45.1%
3,CCOC(=O)C1=C(C(=O)c2ccc(C)cc2)C(c2ccc([N+](=O)[O-])cc2)C(C(=O)c2ccc(C)cc2)=C(C(=O)OCC)N1,-27.3%
4,CCOC(=O)CC1(CC(=O)OCC)OCCO1,-6.2%
5,CCOC(=O)CCC1(C)OCC(O)CO1 (stereo not given) (tested in a mixture with another compound),-11.1%
6,O=C(NCCc1[nH]nc2c1C(=O)C=C(Nc1ccccc1)C2=O)OCc1ccccc1,-29.7%
7,NNC(=O)c1ccc(OCc2nc3ccccc3[nH]2)cc1,-14.8%
8,C=Cc1c(C)c2cc3[nH]c(cc4nc(cc5nc(cc1[nH]2)C(C)=C5CCC(=O)OC)C(CCC(=O)OC)=C4C)c(C)c3C=C,8.1%
9,Cc1cc(N(CCC#N)S(=O)(=O)c2ccccc2)ccc1C=Nc1ccc(C(=O)O)cc1,-12.2%
10,CC(C)NC(=O)CCC(=O)O,-14.9%
11,CC1=N/C(=C\c2ccc([N+](=O)[O-])cc2)C(=O)O1,19.9%
12,COc1cc(C(C#N)NNC(=O)c2ccccc2O)ccc1O (stereo not given),34.4%
13,NC(=O)CO,22.2%
14,CC1=CC(O)(Cc2ccccc2)CC(C)(C)C1 (stereo not given),2.1%
15,CCCCCn1c(=O)c2c(=O)[nH][nH]c2c2ccccc21,-16.3%
16,CCCc1cc(=O)oc2c3c(c4c(c12)OC(C)(C)CC4)O[C@H](C)C(C)[C@@H]3O (stereo not given in full),9.9%
17,CCN(CCO)CC(=O)c1cc(Cl)ccc1OC,-3.85%
18,CCC1CCC(Cc2ccncc2)CC1 (stereo not given),3.65%
19,O=C1c2ccccc2C(=O)c2c1cccc2S(=O)(=O)Nc1ccccc1,-1.45%
20,O=C(Nc1ccc(Cl)cc1)OCC#CCOC(=O)Nc1ccc(Cl)cc1,5.8%

row,SMILES,growth inhibition
1,CCN(CC)CCOc1ccc(/C(C#N)=C/c2ccc(OCCN3CCCCC3)cc2)cc1,35%
2,O=C(Nc1ccccc1)c1ccccc1Cl,24.5%
3,CCC1CCC(=O)NC1=O (stereo not given),-10.3%
4,CCN(CC)CCOC(=O)c1ccc(N)c2ccccc12,-3.8%
5,NC1CC(=O)c2c(Cl)sc(Cl)c21 (stereo not given),51.4%
6,CCC1(CC)SCc2nc3ccccc3n21,23%
7,O=c1[nH]cnc2nn(C3OC(CO)C(O)C3O)cc12 (stereo not given),-20.4%
8,CC1=NN(C(=O)Cc2ccccc2)C(=O)/C1=C\c1ccco1,-37.9%
9,CCCCCCCCCCCCCCCCCC(N)=O,5.2%
10,Cc1ccc(-c2nnc(-c3cccc4ccccc34)o2)cc1,1.85%
11,CC12OC(=O)CC1C(c1ccccc1)(c1ccccc1)O2 (stereo not given),-7%
12,CCCCCCCCC(=O)c1c(OC)oc(/C=N/NC(N)=S)cc1=O,83.5% (active)
13,CC(=O)N/N=C1/NN(C(C)=O)C2(S1)C(=O)Nc1ccc(C)cc12 (stereo not given),-4.15%
14,CCOc1ccccc1NC(=O)CC1Sc2ccccc2NC1=O (stereo not given),24.5%
15,CCOC(=O)CS,11.2%
16,O=c1c2c(ccc3ccccc32)oc2ccc3ccccc3c12,15%
17,CC1(C)CCC(=O)OC1C[N+](=O)[O-] (stereo not given),39.8%
18,CC(=O)OCN(C)C=O,25.9%
19,O=C(NC1C=Nc2ccc([N+](=O)[O-])cc2NC1=O)c1ccc(Cl)cc1 (stereo not given),13.2%
20,CCNC(=O)N(C)Cc1ccc(Cl)cc1,-4%
